AmpC no deterg = blocks E. coli AmpC beta-lactamase in detergent-free assay; AmpC nitrocefin hydrolysis, absorbance 480 nm, 0.0001% Triton; Potency, µM (highest dose often 57.1 µM), without a hit: top-dose activity change, negative = inhibition, actives largely listed as inhibitors; 330,000 compounds, 0.52% hits; AID 485341; P00811;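 also: plate controls were no compound for no effect and no enzyme for full effect; nearly all actives have a fitted effect of over 20% in size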
Target sequence (P00811 whole entry, looked up): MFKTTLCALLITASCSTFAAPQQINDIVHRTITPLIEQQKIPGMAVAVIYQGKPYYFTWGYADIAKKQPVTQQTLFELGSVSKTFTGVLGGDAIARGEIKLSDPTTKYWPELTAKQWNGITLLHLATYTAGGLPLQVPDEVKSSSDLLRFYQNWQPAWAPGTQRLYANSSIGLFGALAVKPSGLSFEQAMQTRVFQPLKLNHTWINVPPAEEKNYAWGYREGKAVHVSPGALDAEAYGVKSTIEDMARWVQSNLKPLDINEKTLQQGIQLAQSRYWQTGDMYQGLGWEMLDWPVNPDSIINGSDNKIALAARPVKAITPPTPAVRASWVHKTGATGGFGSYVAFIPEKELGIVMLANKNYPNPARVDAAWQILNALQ
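20 mM phosphate pH 7.0 + 0.01% (detergent screen) or 0.0001% Triton X-100; 5.3 nM AmpC reagent; cpd preinc 15 min RT; nitrocefin (800 uM stock) to start; A480 q20 s × 4 min; Activity was normalised to no-enzyme and no-compound control wells.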
Pf growth 48h = inhibits P. falciparum growth in the first generation, 48 h. P. falciparum luciferase growth in erythrocytes, 48 h. Potency, µM (top dose mostly 28.7 µM), inactives show at the highest dose activity change, negative = inhibition, hits mostly inhibitors. 310,000 compounds, 5.9% hits. AID 504832
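Compounds are pin-transferred into medium, infected erythrocytes (2% hematocrit, 0.1% parasitemia final) are added, and plates sit one parasite generation at 37 C in 5% CO2. Detection reagent is then added and luminescence measured.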
AmpC inh detg = inhibitors of E. coli AmpC beta-lactamase with detergent. AmpC hydrolysis of nitrocefin, absorbance 480 nm, 0.01% Triton. 370,000 compounds, 0.041% hits. AID 485294. Potency, µM (highest dose often 114 µM), without a hit: top-dose activity change, negative = inhibition, usual class: inhibitors. P00811;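 also: 0% = no-compound wells and -100% = no-enzyme wells; nearly all actives have a fitted effect of over 25% in size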
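AmpC (5.3 nM in the dispensed reagent) in 20 mM phosphate pH 7.0 with 0.01% (detergent screen) or 0.0001% Triton X-100 was preincubated with compounds for 15 min at room temperature. Nitrocefin was then added from an 800 uM solution, and hydrolysis was followed at 480 nm.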
Pf growth 96h = P. falciparum growth inhibition at 96 hour, primary screen for plastid delayed-death inhibitors; P. falciparum luciferase reporter growth, 96 h; Potency, µM (doses to about 28.7 µM), for the others: at the highest dose activity change, negative = inhibition, most hits filed as inhibitors; 320,000 compounds, 6.9% hits
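Erythrocytes infected with luciferase-expressing P. falciparum were dispensed at 2% hematocrit and 0.05% parasitemia (final), then incubated with compounds 96 hours at 37 C in 5% CO2. Luminescence after detection reagent addition reported growth.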
HCV inh = blocks hepatitis C virus. Huh7.5.1 HCVcc-Cre infection, luciferase reporter, 44 h. Potency, µM (doses to about 41.8 µM), for inactives: top-dose activity change, negative = inhibition, most hits filed as inhibitors. 340,000 compounds, 3.4% hits. AID 651820
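Cells seeded at 1,000/well and cultured 4 h, then compounds added followed by HCVcc-Cre virus (~0.5 moi). After 44 h further culture, luciferase substrate was added, plates held 15 min at room temperature, and luminescence read for 15 sec.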
AMA1 RON2 block = AMA1-RON2 (P. falciparum) interaction inhibition; AlphaScreen AMA1-biotinylated RON2 peptide binding; Potency, µM (titrated, usually from 58.2 µM), inactives show top-dose activity change, negative = inhibition, actives largely listed as inhibitors; 360,000 compounds, 0.2% hits;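 also: 0% = vehicle wells and -100% = peptide control; nearly all actives have a fitted effect of over 45% in size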
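AMA1 (3D7) with his tag at 25 nM final met compounds first, then biotinylated RON2 peptide at 25 nM; detection used donor plus acceptor beads, 10 µg/mL apiece, read by AlphaScreen after 30 min at room temperature.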
* marks the source's active call; other numbers are inactive results. Only some compounds are listed: those with a hit (about 11% of all), similar ones and a draw of the others. Calls follow the shape of the dose curve; as a rule, active = well fitted curve in the direction sought with a large enough effect; inconclusive = small, poorly fitted or top-dose-only effect, or another doubt; inactive = no such curve, though single readings can be large; an effect the other way counts as inactive or inconclusive. Unless noted, % is scaled to controls: 0 for no effect and ±100 for the full control effect; potency is read from the fitted curve at half-maximal effect.

For CC(=O)c1cccc(Nc2cc(C)nc3ccccc23)c1 the results were AmpC no deterg -18%, Pf growth 48h 18%, AmpC inh detg 3%, Pf growth 96h -27%, HCV inh inconclusive and AMA1 RON2 block -6%.
OCCC1CN(Cc2cccc3nonc23)CCN1Cc1ccsc1 (configuration not stated) was read as AmpC no deterg 3%, Pf growth 48h 10%, AmpC inh detg 0%, Pf growth 96h 50%, HCV inh 2% and AMA1 RON2 block 6%.
Screening CCN(CC)S(=O)(=O)c1ccc2c(c1)nc(CCC(=O)Nc1ccc3c(c1)OCO3)n2C returned AmpC no deterg -11%, Pf growth 48h inconclusive, AmpC inh detg 2%, Pf growth 96h 9.3µM*, HCV inh -37% and AMA1 RON2 block 14%.
For CCC1CN(C(=O)Nc2cccc(OC)c2)c2ccccc2O1 (configuration not stated) the results were AmpC inh detg 3%.
CC(OC(=O)c1ccc(OCC2CCCO2)cc1)C(=O)N(C)Cc1ccccc1 (configuration not stated) was read as AmpC no deterg 109%, Pf growth 48h 3.3µM*, AmpC inh detg 0%, Pf growth 96h 4.7µM*, HCV inh -4% and AMA1 RON2 block 5%.
For CCc1cc(-c2n[nH]c(CCC(=O)O)c2-c2nc3ccccc3n2C)c(O)cc1O the results were AmpC no deterg -22%, Pf growth 48h 13%, AmpC inh detg -12%, Pf growth 96h inconclusive, HCV inh 13% and AMA1 RON2 block 72%.
`CCN1CCN(C(=S)Nc2ccc3nc(N4CCN(C)CC4)cc(C)c3c2)CC1` gave AmpC no deterg -1%, Pf growth 48h inconclusive, AmpC inh detg -10%, Pf growth 96h 37%, HCV inh inconclusive and AMA1 RON2 block -6%.
`CCN1CCN(Cc2ccc(NC(=O)c3ccc(C)c(NC(=O)c4csc(-c5ccncc5)n4)c3)cc2C(F)(F)F)CC1` gave AmpC no deterg 186%, Pf growth 48h 1.7µM*, AmpC inh detg 0%, Pf growth 96h 0.93µM*, HCV inh inconclusive and AMA1 RON2 block -17%.
`Cc1ccc2cc(CN(CCCN3CCOCC3)C(=O)NC3CCCCC3)c(=O)[nH]c2c1C` gave AmpC no deterg 142%, Pf growth 48h inconclusive, AmpC inh detg -5%, Pf growth 96h 20%, HCV inh 20% and AMA1 RON2 block 14%.
For CCCCc1cc(=O)oc2cc(C)cc(O)c12 the results were AmpC no deterg -25%, Pf growth 48h inconclusive, AmpC inh detg 3%, Pf growth 96h inconclusive, HCV inh inconclusive and AMA1 RON2 block -7%.
For O=C(Nc1ccc(F)cc1)c1ccc(Br)c(S(=O)(=O)N2CCOCC2)c1 the results were AmpC no deterg -26%, Pf growth 48h inconclusive, AmpC inh detg -11%, Pf growth 96h 4%, HCV inh inconclusive and AMA1 RON2 block -4%.
`CCCCCNCC(=O)Nc1cccc(C(=O)Nc2cccc(C(F)(F)F)c2)c1` gave AmpC no deterg 18%, Pf growth 48h 4.7µM*, AmpC inh detg 2%, Pf growth 96h 3.3µM*, HCV inh inconclusive and AMA1 RON2 block -9%.
O=C(Cn1cc(C(F)(F)F)ccc1=O)Nc1cc(S(=O)(=O)N2CCOCC2)ccc1Cl was read as AmpC no deterg -20%, Pf growth 48h -1%, AmpC inh detg -17%, Pf growth 96h 16%, HCV inh -11% and AMA1 RON2 block -4%.
CN1CCN(c2ccc(S(=O)(=O)N3CCCCC3)cc2NC(=O)CCc2ccccc2)CC1 was read as AmpC no deterg 205%, Pf growth 48h 9.3µM*, AmpC inh detg 4%, Pf growth 96h inconclusive, HCV inh -21% and AMA1 RON2 block -1%.
For Cc1nnc(NC(=O)NCN2C(=O)C3C4C=CC(C4)C3C2=O)s1 (configuration not stated) the results were AmpC no deterg -8%, Pf growth 48h inconclusive, AmpC inh detg 0%, Pf growth 96h 3.7µM*, HCV inh 13% and AMA1 RON2 block -2%.
Screening CC1(C)Cc2c(C#N)c(SCCC#N)nc(N3CCOCC3)c2CS1 returned AmpC no deterg 35%, Pf growth 48h inconclusive, AmpC inh detg inconclusive, Pf growth 96h 4.7µM*, HCV inh inconclusive and AMA1 RON2 block -15%.
Screening Cc1ccc(N/C=C/C(=O)c2ccco2)c(O)c1 returned AmpC no deterg inconclusive, Pf growth 48h 111%, AmpC inh detg -3%, Pf growth 96h 91%, HCV inh 6% and AMA1 RON2 block 54%.
Screening CCCn1c(=S)[nH]c2cc(C(=O)N3CCN(C(=O)OCC)CC3)ccc2c1=O returned AmpC no deterg 56%, Pf growth 48h 14%, AmpC inh detg 2%, Pf growth 96h inconclusive, HCV inh -16% and AMA1 RON2 block 34%.
For CCOC(=O)c1ccc(NC(=O)Cn2nc(SC)c(S(=O)(=O)c3ccc(Cl)cc3)c2N)cc1 the results were AmpC inh detg 24%.
Cc1ccc(NC(=O)C(=O)NCC(c2cccnc2)N2CCN(Cc3ccccc3)CC2)cc1Cl (configuration not stated) was read as AmpC inh detg 20%.
For COc1ccc(C(=O)CC(Nc2ccc([N+](=O)[O-])cc2)c2ccc(Cl)cc2)cc1 (configuration not stated) the results were AmpC no deterg -32%, Pf growth 48h 3.3µM*, AmpC inh detg 5%, Pf growth 96h 9.3µM*, HCV inh inconclusive and AMA1 RON2 block 8%.
For COc1ccc(C(CCN2CCCC2)c2c(OC)cc(OC)c3c(-c4ccccc4)cc(=O)oc23)cc1 (configuration not stated) the results were AmpC no deterg 157%, Pf growth 48h 12µM*, AmpC inh detg 7%, Pf growth 96h 12µM*, HCV inh -4% and AMA1 RON2 block -9%.
